A selection: hits, their analogues and other compounds. The true share with any hit is near 17%.
ATXN2 expr inh: ATXN2 expression inhibition. AID 1745845. 360,000 tested, 0.72% active. HEK-293 ATXN2-luciferase reporter, luminescence, 24 h. Potency, µM (top dose mostly 57 µM), most hits filed as inhibitors; note: nearly all actives have a fitted effect of over 55% in size
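qHTS (up to 57 uM final) was run with 24 h compound exposure of reporter cells at 37 °C. Each well was multiplexed: SteadyGlo luminescence measured ATXN2-luciferase expression after a fluorogenic Gly-Phe-AFC viability readout (25 uM final).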
TDP1 cell noCPT: qHTS for Inhibitors of human tyrosyl-DNA phosphodiesterase 1 (TDP1): qHTS in cells in absence of CPT | 420,000 tested, 15% active | Potency, µM (doses to about 46.2 µM), most hits filed as inhibitors | DT40 Tdp1-/- hTDP1 cells, no CPT, ATP luminescence, 48 h | AID 686978, 2013; note: nearly all actives have a fitted effect of over 55% in size
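Cells were dispensed at 400 per well, compounds added by pin tool, plates incubated ≥48 hr at 37 °C, then CellTiter-Glo added for 30 min at room temperature before luminescence reading. Line: DT40 Tdp1-/- complemented with hTDP1; camptothecin omitted.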
ATXN viability: viability counter-screen for ATXN expression inhibitors. S2 cells (HEK-293 line with an ATXN2-luciferase reporter) viability, CellTiter-Fluor protease fluorescence, 24 h. Potency, µM (doses to about 56.7 µM), actives largely listed as cytotoxic. 400,000 tested, 0.49% active; note: nearly all actives have a fitted effect of over 40% in size
DT40 TDP1 CPT: DT40-hTDP1 cell growth loss with CPT | 420,000 tested, 12% active | Potency, µM (top dose mostly 46.2 µM), hits mostly inhibitors | chicken DT40 Tdp1-/-;hTDP1 cells + 20 nM CPT, ATP luminescence, 48 h; note: nearly all actives have a fitted effect of over 55% in size
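Chicken DT40 Tdp1-/- cells stably complemented with human TDP1 were seeded at 400 cells/well in medium containing 20 nM camptothecin, exposed to pin-transferred compounds, and grown at 37 °C for at least 48 hr. Viability was read as ATP luminescence.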
HepG2 viability: HepG2 cytotoxicity, counter-screen for TGF-b inhibitors. Potency, µM (highest dose often 46.1 µM), usual class: cytotoxic. AID 588856. 410,000 tested, 0.76% active. HepG2 CAGA-GFP viability, ATP luminescence, 18 h
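HepG2 CAGA-GFP cells (1000/well, DMEM with 1% FBS) received compound, then TGF-beta at 500 pg/mL final, and were incubated 18 hours at 37 degrees C. Viability was read by CellTiter-Glo luminescence. Media-only wells were set as complete cell-killing and DMSO as no toxicity.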
TGFb SMAD3 inh: blocks TGF-b signaling. HepG2 CAGA-GFP TGF-b/SMAD3 reporter, GFP fluorescence, 18 h; TGF-beta stimulated, 500 pg/mL final. Potency, µM (top dose mostly 46.1 µM), hits mostly inhibitors. 410,000 tested, 1.2% active. AID 588855; note: nearly all actives have a fitted effect of over 65% in size
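HEPG2 CAGA-GFP reporter cells (1000/well, DMEM with 1% FBS) received compounds, then recombinant TGF-beta at 500 pg/mL final for 18 hours at 37 degrees C. Per-cell GFP summed per well was normalised to unstimulated and stimulated DMSO controls before curve fitting.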
Hits are given with their value; i = inactive; ? = inconclusive; nt = no result shown; [ ] = another dose, or the depositor's remark. Calls come from the whole dose curve; as a rule, active = well fitted curve in the direction sought with a large enough effect; inconclusive = small, poorly fitted or top-dose-only effect, or another doubt; inactive = no such curve, though single readings can be large; an effect the other way counts as inactive or inconclusive.

SMILES	ATXN2 expr inh	TDP1 cell noCPT	ATXN viability	DT40 TDP1 CPT	HepG2 viability	TGFb SMAD3 inh
CC1=CCC2C(=O)N(c3ccc(C)c(Br)c3)C(=O)C2C1 (centres undefined)	i	i	i	i	i	i
CN(C)CCNC(=O)c1cccc(NS(=O)(=O)c2ccc(Cl)c(Cl)c2)c1	i	i	i	i	i	i
Cc1cc(OCC(O)CNC(C)c2ccccc2)ccc1C(C)C (centres undefined)	i	23.1µM	?	23.1µM	i	?
Cc1cc2oc(=O)cc(-c3ccccc3)c2c(C)c1-c1ccc(C#N)cc1	i	16µM	i	16µM	i	i
COc1ccccc1/C=C/C(=O)OCC(=O)Nc1ccc(Cl)cn1	25µM	i	i	i	i	i
COc1ccc2c(c1)CCCN2C(N)=O	i	i	i	i	i	i
O=C(Nc1ccccc1)c1cn(-c2ccccc2)nc1-c1ccccc1	i	16µM	i	?	i	i
C[C@H]1CN=C(N(C)C)N1CC1CCC(C(C)(C)C)CC1 (some centres undefined)	i	12µM	?	13µM	i	?
CCNc1ncc2nc(-c3cc(F)cc(F)c3)c(=O)n(CCOC)c2n1	nt	i	nt	i	nt	nt
C=CCNC(=S)NNC(=O)CCC(O)CCCCC (centres undefined)	i	18µM	i	15µM	i	i
CCCNC(=O)CSc1nc2ccccc2nc1Cc1ccc(Cl)cc1	nt	?	nt	i	i	i
Cc1ccc(C(=O)N2N=C(c3ccccc3O)CC2c2ccccc2)cc1 (centres undefined)	i	20.6µM	i	?	i	i
CC(=O)c1c(C)n(CCc2ccc(Cl)cc2)c2ccc(O)cc12	i	i	i	i	i	i
CN(C(=O)c1cccc(NC(=O)Cc2ccc(NC(=O)C3CCN(C(=O)c4ccccc4)CC3)cc2)c1)C1CC1	i	i	i	i	i	i
CCOC(=O)c1ccc(NC(=S)N(CCCN2CCCCC2)Cc2ccco2)cc1	i	?	i	i	i	0.631µM
N#Cc1ccccc1NC(=O)COC(=O)c1ccc(F)cc1F	i	i	i	i	i	i
O=C1CCC[C@@H]2Cc3nc4cc5c(cc4cc3[C@@H]3CCN1[C@H]23)OCO5	i	15.8µM	i	18.4µM	i	i
COc1ccc(/C=C(/NC(=O)c2ccc(Br)o2)C(=O)Nc2cccc(C(=O)O)c2)cc1	nt	i	i	i	i	i
FC(F)Oc1ccc(-c2csc(NNC3=NCCCCC3)n2)cc1	?	15µM	?	4.6µM	i	i
C[C@]12C(=O)N(c3ccccc3)C(=O)N1[C@H]1c3ccccc3OC[C@@H]1[C@H]2c1ccccc1	i	?	i	?	i	i
Cc1cc(C)cc(NC(=S)Nc2ccc(Cl)c(Cl)c2)c1	?	20.6µM	i	?	i	?
O=C(O)Cc1c[nH]c2ccccc12	i	i	i	i	i	i
Cc1ccc2[nH]c(C)c(/C=C/c3cc[n+](C)cc3)c2c1	?	2.6µM	?	3.3µM	i	i
COc1ccc(COC(=O)c2ccc(S(=O)(=O)N3CCCCC3)cc2)cc1OC	i	i	?	i	i	i
COc1cccc(-c2ccc(NC(=O)C3CCCN(Cc4cccc(C)n4)C3)cc2)c1 (centres undefined)	nt	23µM	?	?	i	?
SMILES	ATXN2 expr inh	TDP1 cell noCPT	ATXN viability	DT40 TDP1 CPT	HepG2 viability	TGFb SMAD3 inh
C[n+]1ccc(/C=C/c2ccc(Br)cc2)cc1	i	i	?	i	i	i
COc1cccc(-c2cccc(NC(=O)C3CCN(Cc4ccc(CO)o4)CC3)c2)c1	i	i	i	i	i	i
COc1ccc(-n2c(/C=C/c3cccc4ccccc34)nc3ccccc3c2=O)cc1Cl	nt	20.6µM	nt	20.6µM	i	i
Cc1noc(/C=C/c2ccccc2F)c1S(=O)(=O)N1CCC(C(=O)Nc2ccc(C#N)cc2)CC1	nt	8.2µM	nt	12µM	i	4.5µM
C/C(=N\NC(=O)c1cc(C(C)(C)C)[nH]n1)C12CC3CC(CC(C3)C1)C2	i	?	i	?	i	i
O=C(CSC1=NNC(c2ccccn2)S1)Nc1cccc(Cl)c1 (centres undefined)	?	1.8µM	i	1.8µM	i	i
C1=Cc2ccccc2/C1=C/c1ccc(/C=C2\C=Cc3ccccc32)cc1	nt	i	nt	i	i	i
CSc1cccc(NC(=O)C(c2ccccc2)N2Cc3ccccc3C2=O)c1 (centres undefined)	nt	i	nt	i	i	?
COC(=O)c1csc(S(=O)(=O)N2CCOCC2)c1OC	i	i	i	i	i	i
O=C1CC(N2CCN(Cc3ccc4c(c3)OCO4)CC2)C(=O)N1c1cccc2ccccc12 (centres undefined)	i	i	i	i	i	i
C[N+](C)(C)CCC(=O)c1cccc2ccccc12	nt	0.92µM	nt	0.581µM	nt	nt
Cc1ccc([N+](=O)[O-])cc1S(=O)(=O)n1ccnc1C	i	18µM	i	21µM	i	i
CN(C(=O)CSc1nnc(N)s1)C1CCCCC1	i	i	i	i	i	i
O=C(COC(=O)Cc1n[nH]c(=O)c2ccccc12)Nc1ccc(Cl)cn1	i	i	i	i	i	i
CCCNC(=O)C1(C)CCCN(Cc2ccc(-n3ccnc3)cc2)C1 (centres undefined)	i	i	i	i	i	i
C[C@H]1C(c2ccc(F)cc2)=NN(c2ccccc2)[C@@H]1CO	i	i	nt	18.4µM	i	?
Cc1nc(N2CCCC2)c2c(C(=O)Nc3cccc(C)c3C)c(C)oc2n1	nt	i	nt	i	i	i
COc1ccc(S(=O)(=O)NC(=O)C2(C)CCN2C(=O)Cc2ccc(C(C)(C)C)cc2)cc1 (centres undefined)	i	i	i	i	i	i

From PubChem
